# Assay outcomes deposited in PubChem by Johns Hopkins Ion Channel Center.
# An excerpt weighted towards active compounds, which were near 1.6% of everything screened.
# KCNQ2 enhance = potentiators of rat KCNQ2 potassium channel | O88943 | CHO-K1 KCNQ2, FluxOR thallium flux fluorescence; hits give high values | B-score at 10 µM | actives 0.54% (n = 310,000);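 active = fluorescence ratio B-score at least 3 SD of library B-scores, with initial fluorescence B-score within 3 of them, cut at about 5.3 in these data; same plate scores as AID 2156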;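 note: B-score of peak minus minimum over baseline fluorescence ratio after K+ and Tl+ stimulus; positive B-score means potentiation of KCNQ2 with more thallium influx and brighter signal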
# KCNQ2 block = KCNQ2 (rat) channel inhibition. O88943. CHO-K1 KCNQ2, FluxOR thallium flux, 20 min; hits give low values. B-score at 10 µM. actives 1.1% (n = 310,000). AID 2156;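 active = fluorescence ratio B-score at most minus 3 library SDs, with starting brightness B-score within 2 library SDs, cut at about -5.5 in these data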
# * marks the source's active call; other numbers are inactive results; i = inactive; x = not tested or not shown.
SMILES,KCNQ2 enhance,KCNQ2 block
O=C(Nc1ccccc1)C1=C[C@H](c2csc3ccccc23)C[C@H](OCc2ccc(CO)cc2)O1,-5.7,-5.7*
CC1(c2ccccc2)CC(C)(C)N2C(=O)Cc3cccc1c32 (stereo not given),-7.7,-7.7*
Cc1ccccc1OCC(=O)Nc1ccccc1N1CCC(C)CC1,-6.2,-6.2*
COc1cc(CNCCc2c[nH]c3ccccc23)cc(Cl)c1OCC(N)=O,1.9,i
O=C(Cc1ccccc1F)Nc1ccc2c(c1)CCC2,5.2,i
Cc1nc(NC(=S)NC(=O)c2cccs2)ccc1Br,9.4*,i
CCc1nc(C)cn1S(=O)(=O)c1ccc(Cl)c(Cl)c1Cl,x,i
CCOC(=O)c1c(C=O)c(C)n(Cc2ccccc2Cl)c1C,-5.8,-5.8*
C=CCc1cccc(/C=N/NC(=O)c2ccccc2OC)c1O,5.2,i
O=C(O)CCC(=O)N1CCc2cc(S(=O)(=O)NCc3ccc(Cl)cc3)ccc21,x,i
Cc1ccc2nccc(C(=O)N3CCCC(N4CCN(c5ccc(F)cc5)CC4)C3)c2c1 (stereo not given),-6.5,-6.5*
Cc1cccc(NC(=O)CSCc2c(C)noc2C)c1C,0.82,i
COc1cc(/C=N/NC(=O)Cc2ccc(Br)cc2)cc(OC)c1O,2.1,i
CC(CN1C(C)CCCC1C)OC(=O)c1ccc(Cl)cc1Cl (stereo not given),0.18,i
CN(C)c1cc(-c2ccc(Br)cc2)oc(=O)c1Cl,0.85,i
N=c1sccn1CC(=O)NC(c1ccccc1)c1ccccc1,x,i
COc1ccccc1NC(=O)Cc1csc(NC(=O)c2ccccc2)n1,0.37,i
N[C@@H](Cc1cc(I)c(Oc2ccc(O)c(I)c2)c(I)c1)C(=O)O,0.38,i
Cc1c(NC(=O)C(C)OC(=O)CCOc2ccccc2)c(=O)n(-c2ccccc2)n1C (stereo not given),0.53,i
Clc1ccc(CSc2nnc(CNc3cccc(Cl)c3)o2)cc1,-5.7,-5.7*
Cc1ccc(C(=O)N[C@H](C(=O)Nc2sccc2C(N)=O)C(C)C)cc1,x,i
c1ccc(CN2c3ccccc3-c3nc4ccccc4n3C2c2ccccn2)cc1 (stereo not given),x,i
CCN(CC)CC(=O)Nc1ccc([N+](=O)[O-])cc1,x,i
Cc1ccc(CN=c2c([N+](=O)[O-])nn(-c3cccc(Cl)c3)n2O)cc1,x,i
Cc1ccc(NC(=O)C2CC(O)CN2C(=O)OCc2ccccc2)c(C)c1 (stereo not given),x,i
SMILES,KCNQ2 enhance,KCNQ2 block
COc1cccc(C(=O)NN/C(C)=C/C(=O)C(F)(F)C(F)(F)C(F)(F)F)c1,8.5*,i
CCOC(=O)c1c(NC(=O)CN2C(=O)C(=O)N(CC(C)C)C2=O)sc(C)c1CC,0.27,i
CCS(=O)(=O)c1ccc(O)c(NC(=O)NC2CCCCC2)c1,0.76,i
O=C(Cn1c(=O)n(CCC(=O)N2CCCCC2)c(=O)c2sccc21)NCc1ccccc1,0.02,i
Cc1onc(-c2ccc3c(c2)OCO3)c1-c1ccc2[nH]ccc2c1,-7.9,-7.9*
O=c1cc(N2CCCCC2)c(-c2ccccc2)nn1Cc1ccc(Cl)cc1Cl,-7.7,-7.7*
COc1cc([N+](=O)[O-])ccc1NC(=O)NNC(=O)c1sccc1C,0.01,i
CCn1c(CSCc2ccc(C)cc2)nnc1SCC(=O)N1CCN(c2ccccc2)CC1,-7.8,-7.8*
Cc1ccc2cc(CN(Cc3cccs3)C(=O)c3ccco3)c3nnnn3c2c1C,-6,-6*
CC(C)Oc1cc(C(=O)NC2CCCCC2)c2ccccc2n1,-6,-6*
O=C(Cc1ccc(F)cc1)Nc1nccs1,x,i
CCOc1ccc(NC(=O)CCS(=O)(=O)c2ccc(C)cc2)cc1,x,i
CC(C)(C)OC(=O)NC(CCCCNC=O)C(=O)O (stereo not given),-6.6,-6.6*
O=C(NCC1COc2ccccc2O1)c1cccs1 (stereo not given),x,i
Cc1ccc(SC2=C(C(=O)O)CCCC2)cc1,x,i
COc1c(C)cccc1C(=O)NC(=S)Nc1ccccc1N1CCCC1,x,i
CC(C)(C)NC(=O)COC(=O)C1c2ccccc2Oc2ccccc21,-5.7,-5.7*
C=CCN(c1ccccc1)S(=O)(=O)c1cccc(C(=O)NCC(c2ccc(F)cc2)N2CCOCC2)c1 (stereo not given),-6,-6*
O=C(NCc1cccnc1)c1cc2nc(-c3ccc4c(c3)OCO4)cc(C(F)(F)F)n2n1,0.51,i
NCCOc1ccc(C23CC4CC(CC(C4)C2)C3)cc1,x,i
Cc1nc2c(c(=O)c3ccccc3n2C)c(=O)n1C1CCCCCC1,0.08,i
CCn1c(=O)c(-c2cc(=O)[nH][nH]2)c(O)c2ccccc21,x,i
Brc1cccc(OCCCCN2CCCCC2)c1,0.91,i
COCCn1cc(C(=O)NCc2ccco2)c2c3ccccc3n(C)c2c1=O,0.07,i
CCOC(=O)c1ccc(N2C(=O)CC(NC3CCN(C(=O)c4ccc(F)cc4)CC3)C2=O)cc1 (stereo not given),-9.5,-9.5*
SMILES,KCNQ2 enhance,KCNQ2 block
CN(C)c1nc(N/N=C/c2c[nH]c3ccccc23)nc(N2CCOCC2)n1,1.7,i
O=C(CCN1CCc2ccccc2C(c2ccccc2)C1)c1ccc2c(c1)OCCO2 (stereo not given),x,i
O=C1c2ccccc2C(=O)N1CC1c2ccccc2CCN1C(=O)CN1CCOCC1 (stereo not given),x,i
COC(=O)CSc1nnc(-c2ccc(NS(=O)(=O)c3ccccc3)cc2)o1,-6.2,-6.2*
Cc1ccc2c(c1)/C(=C/c1ccc(F)cc1)C(=O)N2,0.68,i
O=C(OCc1nnc(-c2ccccc2)o1)c1cn(-c2ccccc2)nc1-c1ccccc1,-6.2,-6.2*
Cc1ccc(-c2cc(C(F)F)n3ncc(C(=O)N4CCc5ccccc5C4)c3n2)cc1,x,i
O=C(Nc1cccc(C(F)(F)F)c1)c1cccnc1N1CCN(CCO)CC1,x,i
Cc1c(CCOC(=O)c2ccccc2)sc[n+]1Cc1ccccc1,x,i
COc1cccc(CN2CCCC(C(=O)c3ccc4c(c3)OCO4)C2)c1O (stereo not given),x,i
Oc1ccc2ccccc2c1CNc1ccc(Br)cn1,-6.2,-6.2*
O=C(NNC(=O)c1cc(-c2ccncc2)nc2ccccc12)c1cccc(Cl)c1,0.14,i
CC(C)=CCc1cc(-c2oc3cc(O)cc(O)c3c(=O)c2O)ccc1O,2.4,i
CSCCC(NS(=O)(=O)/C=C/c1ccccc1)C(=O)NCCc1ccc(S(N)(=O)=O)cc1 (stereo not given),0.5,i
Nc1ccc2nc(SCc3ccc([N+](=O)[O-])cc3)sc2c1,x,i
